Reference: PubChem BioAssay AID1159580 (chemical genetic matrix, 2015)
The campaign covered roughly 5,500 compounds. About 2,000 (36%) were called active. Inconclusive results (about 18%) are left out. Rule as the data show it: active = normalized growth mostly below about 0.91 (no sharp cut-off); inconclusive = no clear call, values can overlap the other calls; inactive = mostly above about 0.92. The list shows a part of the results.

Experiment: chemical genetic growth profiling, strain panel (AID 1159580);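 also: tested at 20 µM; growth read once vehicle control cultures reached saturation at 30 °C; 1 = growth at the plate median or of vehicle wells; lower values mean less growth of the strain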
Details: growth OD

Measured: normalized growth

CCNc1nc(Cl)nc(NCC)n1
inactive: S. cerevisiae deletion strains, locus YJR043C, strain POL32, stronger effect = lower value 0.939 | S. cerevisiae deletion strains, locus YJR075W, strain HOC1, stronger effect = lower value 0.998 | S. cerevisiae deletion strains, locus YKL009W, strain mrt4, stronger effect = lower value 1.01 | S. cerevisiae deletion strains, locus YKL068W, stronger effect = lower value 0.995 | S. cerevisiae deletion strains, locus YKL085W, strain MDH1 (second series), stronger effect = lower value 1 | S. cerevisiae deletion strains, locus YKL085W, strain MDH1, stronger effect = lower value 1 | S. cerevisiae deletion strains, locus YKL160W, strain elf1, stronger effect = lower value 1 | S. cerevisiae deletion strains, locus YKL190W, strain CNB1, stronger effect = lower value 1 | S. cerevisiae deletion strains, locus YKR001C, strain vps1, stronger effect = lower value 1.02 | S. cerevisiae deletion strains, locus YKR026C, strain gcn3, stronger effect = lower value 0.985 | S. cerevisiae deletion strains, locus YKR091W, strain srl3, stronger effect = lower value 0.996 | S. cerevisiae deletion strains, locus YLL001W, strain dnm1, stronger effect = lower value 1 | S. cerevisiae deletion strains, locus YLL026W, stronger effect = lower value 0.981 | S. cerevisiae deletion strains, locus YLL041C, strain sdh2, stronger effect = lower value 0.992 | S. cerevisiae deletion strains, locus YLR027C, strain aat2, stronger effect = lower value 0.977 | S. cerevisiae deletion strains, locus YLR039C, strain RIC1, stronger effect = lower value 1 | S. cerevisiae deletion strains, locus YLR058C, strain SHM2, stronger effect = lower value 0.999 | S. cerevisiae deletion strains, locus YLR102C, strain apc9, stronger effect = lower value 1.01 | S. cerevisiae deletion strains, locus YLR221C, strain rsa3, stronger effect = lower value 0.987 | S. cerevisiae deletion strains, locus YLR258W, strain gsy2, stronger effect = lower value 0.989 | S. cerevisiae deletion strains, locus YLR262C, strain YPT6 (second series), stronger effect = lower value 0.992 | S. cerevisiae deletion strains, locus YLR262C, strain YPT6, stronger effect = lower value 0.997 | S. cerevisiae deletion strains, locus YLR268W, strain sec22, stronger effect = lower value 1 | S. cerevisiae deletion strains, locus YLR320W, strain mms22, stronger effect = lower value 0.986 | S. cerevisiae deletion strains, locus YLR330W, strain CHS5, stronger effect = lower value 0.994 | S. cerevisiae deletion strains, locus YLR342W, strain FKS1 (second series), stronger effect = lower value 0.995 | S. cerevisiae deletion strains, locus YLR342W, strain FKS1, stronger effect = lower value 0.991 | S. cerevisiae deletion strains, locus YLR357W, strain rsc2, stronger effect = lower value 0.953 | S. cerevisiae deletion strains, locus YLR370C, strain arc18, stronger effect = lower value 1.02 | S. cerevisiae deletion strains, locus YLR371W, strain rom2, stronger effect = lower value 1 | S. cerevisiae deletion strains, locus YLR384C, strain iki3, stronger effect = lower value 0.976 | S. cerevisiae deletion strains, locus YLR418C, strain cdc73, stronger effect = lower value 0.985 | S. cerevisiae deletion strains, locus YML016C, strain PPZ1, stronger effect = lower value 1 | S. cerevisiae deletion strains, locus YML032C, strain rad52, stronger effect = lower value 1.01 | S. cerevisiae deletion strains, locus YML120C, strain ndi1, stronger effect = lower value 1.03 | S. cerevisiae deletion strains, locus YML124C, strain tub3, stronger effect = lower value 1.01 | S. cerevisiae deletion strains, locus YMR058W, strain fet3, stronger effect = lower value 0.999 | S. cerevisiae deletion strains, locus YMR078C, strain ctf18, stronger effect = lower value 1.01 | S. cerevisiae deletion strains, locus YMR125W, strain sto1, stronger effect = lower value 0.99 | S. cerevisiae deletion strains, locus YMR129W, stronger effect = lower value 0.997 | S. cerevisiae deletion strains, locus YMR205C, strain PFK2, stronger effect = lower value 0.997 | S. cerevisiae deletion strains, locus YMR223W, strain ubp8, stronger effect = lower value 1.01 | S. cerevisiae deletion strains, locus YMR231W, strain pep5, stronger effect = lower value 0.995 | S. cerevisiae deletion strains, locus YMR263W, strain SAP30, stronger effect = lower value 1.01 | S. cerevisiae deletion strains, locus YMR307W, strain GAS1, stronger effect = lower value 1.06 | S. cerevisiae deletion strains, locus YNL067W, strain RPL9B, stronger effect = lower value 0.988 | S. cerevisiae deletion strains, locus YNL071W, strain lat1, stronger effect = lower value 0.998 | S. cerevisiae deletion strains, locus YNL128W, strain TEP1, stronger effect = lower value 0.997 | S. cerevisiae deletion strains, locus YNL153C, strain GIM3, stronger effect = lower value 0.985 | S. cerevisiae deletion strains, locus YNL209W, strain ssb2, stronger effect = lower value 0.992 | S. cerevisiae deletion strains, locus YNL233W, strain BNI4, stronger effect = lower value 1.01 | S. cerevisiae deletion strains, locus YNL248C, strain rpa49, stronger effect = lower value 0.989 | S. cerevisiae deletion strains, locus YNL250W, strain rad50, stronger effect = lower value 1.01 | S. cerevisiae deletion strains, locus YNL271C, strain bni1, stronger effect = lower value 1.01 | S. cerevisiae deletion strains, locus YNL298W, strain CLA4, stronger effect = lower value 1.02 | S. cerevisiae deletion strains, locus YNL307C, strain MCK1, stronger effect = lower value 1.01 | S. cerevisiae deletion strains, locus YNL322C, strain KRE1 (second series), stronger effect = lower value 0.997 | S. cerevisiae deletion strains, locus YNL322C, strain KRE1, stronger effect = lower value 0.996 | S. cerevisiae deletion strains, locus YNR049C, strain mso1, stronger effect = lower value 0.988 | S. cerevisiae deletion strains, locus YNR052C, strain pop2, stronger effect = lower value 1.02 | S. cerevisiae deletion strains, locus YOL006C, strain TOP1, stronger effect = lower value 1.04 | S. cerevisiae deletion strains, locus YOL012C, strain htz1 1.15 | S. cerevisiae deletion strains, locus YOL147C, strain pex11, stronger effect = lower value 1.01 | S. cerevisiae deletion strains, locus YOR001W, strain rrp6, stronger effect = lower value 0.982 | S. cerevisiae deletion strains, locus YOR061W, strain CKA2, stronger effect = lower value 0.994 | S. cerevisiae deletion strains, locus YOR069W, strain VPS5, stronger effect = lower value 1 | S. cerevisiae deletion strains, locus YOR070C, strain gyp1, stronger effect = lower value 0.983 | S. cerevisiae deletion strains, locus YOR080W, strain dia2, stronger effect = lower value 0.998 | S. cerevisiae deletion strains, locus YOR083W, strain WHI5, stronger effect = lower value 1.01 | S. cerevisiae deletion strains, locus YOR106W, strain vam3, stronger effect = lower value 1.01 | S. cerevisiae deletion strains, locus YOR136W, strain idh2, stronger effect = lower value 1 | S. cerevisiae deletion strains, locus YOR144C, strain elg1, stronger effect = lower value 1 | S. cerevisiae deletion strains, locus YOR184W, strain ser1, stronger effect = lower value 1.02 | S. cerevisiae deletion strains, locus YOR265W, strain rbl2, stronger effect = lower value 0.979 | S. cerevisiae deletion strains, locus YOR270C, strain vph1, stronger effect = lower value 1.02 | S. cerevisiae deletion strains, locus YOR290C, strain snf2, stronger effect = lower value 1.02 | S. cerevisiae deletion strains, locus YOR316C, strain cot1, stronger effect = lower value 1 | S. cerevisiae deletion strains, locus YPL051W, strain arl3, stronger effect = lower value 0.987 | S. cerevisiae deletion strains, locus YPL055C, strain LGE1, stronger effect = lower value 0.992 | S. cerevisiae deletion strains, locus YPL078C, strain atp4, stronger effect = lower value 1.03 | S. cerevisiae deletion strains, locus YPL106C, strain sse1, stronger effect = lower value 0.987 | S. cerevisiae deletion strains, locus YPL240C, strain hsp82, stronger effect = lower value 0.999 | S. cerevisiae deletion strains, locus YPL241C, strain CIN2, stronger effect = lower value 0.995 | S. cerevisiae deletion strains, locus YPR119W, strain clb2, stronger effect = lower value 0.998 | S. cerevisiae deletion strains, locus YPR141C, strain kar3, stronger effect = lower value 1 | S. cerevisiae deletion strains, locus YPR163C, strain tif3, stronger effect = lower value 1 | S. cerevisiae deletion strains, locus YPR167C, strain met16, stronger effect = lower value 0.996 | S. cerevisiae deletion strains, strain wtn01, stronger effect = lower value 1.01 | S. cerevisiae strains, strain wild type, stronger effect = lower value 0.997
